Test results: PubChem BioAssay (NCATS)
Where “and” joins values, the source holds several entries; their conditions need not be identical. Identical values can stand only once. Results filed as inconclusive are left out. Calls of active or inactive are those of the source. Unless noted, calls follow the shape of the full dose curve.

System: not listed separately
Assay: Primary qHTS to identify inhibitors of SARS-CoV-2 cell entry (AID 1645846); also: nearly all actives have a fitted effect of over 45% in size; also: potency is read from the fitted curve at half-maximal effect
Details: SARS-CoV-2 pseudovirus cell entry assay, luminescence; activity change, negative = inhibition: at 57.1 µM (top of the series) unless noted; series mostly up to 57.1 µM
Summary of the method: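 Data are normalized to wells receiving SARS-CoV-2-S pseudoparticles and those given bald particles. Entry signal was luciferase luminescence in stable hACE2 Expi293F cells, 48 hr post-infection, after 1 hr compound pretreatment.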

SMILES	activity change, negative = inhibition	outcome	Potency
C[C@@H](Oc1cc(-n2cnc3ccc(CN4CCN(C)CC4)cc32)sc1C(N)=O)c1ccccc1C(F)(F)F	-97%		
CC(C)C[C@H](NC(=O)CNC(=O)c1cc(Cl)ccc1Cl)B(O)O	-97.2% and -98.8%		
Cc1ccc(C(=O)N(CCCN)[C@@H](c2nc3cc(Cl)ccc3c(=O)n2Cc2ccccc2)C(C)C)cc1	-95.6%		
O=C(Nc1cc(Cl)cc2c1[nH]c1cnccc12)c1cccnc1	-24.6% [at 27.1 µM]		
CCc1cc(Nc2nccc(-c3c(-c4ccc(OC)c(C(=O)Nc5c(F)cccc5F)c4)nc4ccccn34)n2)c(OC)cc1N1CCC(N2CCN(S(C)(=O)=O)CC2)CC1		inactive	
CC(C)CC(=O)Nc1n[nH]c2c1CN(C(=O)C1CCN(C)CC1)C2(C)C			5.62 µM (active)
CC(C)(C)c1cc(C=C(C#N)C#N)cc(Br)c1O		inactive	
CCC(=O)N1CCN(c2ccc(-n3c(=O)ccc4cnc5ccc(-c6cnc7ccccc7c6)cc5c43)cc2C(F)(F)F)CC1	-91.2% [at 27.1 µM]		
CCCCCCCCCCCCCC(=O)N[C@H](CO)[C@H](O)c1ccc([N+](=O)[O-])cc1		inactive	
CN(C)CCCN=c1c2ccccc2n(C)c2[nH]c(=O)n(C)c(=O)c12			31.6 µM (active)
CN(C)c1ccc(Nc2nc(N)n(C(=O)c3c(F)cccc3F)n2)cc1			12.6 µM (active)
O=C(O)[C@@H](c1ccc(OCc2ccc3ccccc3n2)cc1)C1CCCC1	-23.5%		
COCCNCCCn1c(C(=O)CF)c(-c2ccc(C)cc2)c2c(N)ncnc21		inactive	
Cn1cc(-c2ccc3nnc(C(F)(F)c4ccc5ncccc5c4)n3n2)cn1		inactive	
CCN(CC)CCOc1ccc(Nc2ncc3cc(-c4c(Cl)cccc4Cl)c(=O)n(C)c3n2)cc1			3.16 µM (active)
Cn1c(NCCN(CCO)CCCc2ccc([N+](=O)[O-])cc2)cc(=O)n(C)c1=O	-16.7% and 1.27%		
C/C(=C1\CCOC(=O)S1)N(C=O)Cc1cnc(C)nc1N		inactive	
CC(C)(C)OC(=O)Nc1ccc(-c2cc(C(=O)NCCCCCCC(=O)NO)no2)cc1	-8.17%		
CN(C)CCN(C)C(=O)c1ccc(NC(=O)Nc2ccc(-c3nc(N4CCOCC4)c4ccn(CC(F)(F)F)c4n3)cc2)cc1	-96.8%		
Cc1nn(Cc2ccccc2Cl)c(C)c1CN(C)CC(O)COc1ccc(Cl)cc1 (configuration not stated)			31.6 µM (active)
O=C(O)CCc1ccc(NCc2cccc(Oc3ccccc3)c2)cc1	-10.2%		
COc1cc(Nc2ncc(F)c(Nc3ccc4c(n3)NC(=O)C(C)(C)O4)n2)cc(OC)c1OC		inactive	
COc1cc(OC2CCN(C)CC2)ccc1Nc1ncc2c(n1)n(C1CCCC1)c(=O)n2C			28.2 µM (active)
O=c1cc(CN2CCOCC2)occ1OCCCCCSc1ccnc2cc(C(F)(F)F)ccc12			10 µM (active)
CC(C)c1ccccc1Cc1cc(C(=O)Nc2ccc(S(=O)(=O)c3ccccc3C(C)(C)C)cc2)c(O)c(O)c1O		inactive	
CC(=O)Oc1ccccc1C(=O)O		inactive	
O=C(Nc1ccc(F)c(C(F)(F)F)c1)Nc1nnc(-c2ccncc2)s1	-21.1%		
CCNC(=O)c1noc(-c2cc(C(C)C)c(O)cc2O)c1-c1ccc(CN2CCOCC2)cc1	-24.6%		
COc1ccc2c(c1)CC[C@@H](CN(C)CC(=O)O)[C@H]2c1ccccc1		inactive [at 114 µM]	
COc1cc2c(cc1O)CC[C@@H]1[C@@H]2CC[C@]2(C)[C@@H](O)CC[C@@H]12	-26.7%		

Target: Papain (Carica papaya) (UniProt P00784)
Assay: Primary qHTS assay for inhibitors of the protease papain (AID 1645873; active = well fitted inhibition curve with a large enough effect;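 also: papain turnover of Z-FR-AMC read as the AMC fluorescence gain over 10 min; % is scaled to controls: 0 for no effect and ±100 for the full control effect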)
Details: papain Z-FR-AMC cleavage, AMC fluorescence; series mostly up to 49.8 µM; activity change, negative = inhibition: at the top concentration

Sequence of Papain (Carica papaya) (P00784 whole entry, looked up): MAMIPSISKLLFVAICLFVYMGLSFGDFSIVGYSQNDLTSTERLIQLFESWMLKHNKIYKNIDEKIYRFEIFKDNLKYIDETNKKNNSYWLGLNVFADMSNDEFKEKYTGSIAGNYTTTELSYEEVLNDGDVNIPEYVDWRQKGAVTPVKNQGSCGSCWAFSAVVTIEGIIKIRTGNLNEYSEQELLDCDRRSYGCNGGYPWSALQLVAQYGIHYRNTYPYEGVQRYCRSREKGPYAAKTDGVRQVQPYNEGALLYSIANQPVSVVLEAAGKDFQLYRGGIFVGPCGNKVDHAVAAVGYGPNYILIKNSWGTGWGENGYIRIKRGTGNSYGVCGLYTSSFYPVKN

SMILES	activity change, negative = inhibition
Cn1cnc(CCN)c1	-8.55% (inactive)
NC(=O)CN1CC(O)CC1=O (configuration not stated)	11.4% (inactive)
C=CCN1CC[C@]23CCCCC2[C@H]1Cc1ccc(O)cc13 (some centres not stated)	-1.71% (inactive)
CN1C2CCC1CC(OC(=O)c1cc(Cl)cc(Cl)c1)C2 (configuration not stated)	-8.73% (inactive)
O=C(O)CC[N+](=O)[O-]	-8.37% (inactive)
CS(=N)(=O)CC[C@H](N)C(=O)O (some centres not stated)	21.7% (inactive)
CNCCc1c[nH]c2ccc(O)cc12	-6.57% (inactive)
